Screening results (PubChem)
This is one part of a sample in which hits are shown more often than they occur.
CD40 NFkB inh: CD40 pathway inhibition in BL2 cells. BL2 NF-kB luciferase reporter, CD40L-induced, 4 h. inhibition, % at 10 µM. 83,000 compounds, 0.94% hits. AID 1053188;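 active = mean inhibition of at least 50% with a set share of replicates also reaching that level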;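 note: 0% = neutral control wells and 100% = IKK inhibitor VII at 50 µM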
Starred values were filed as active, the others as inactive; [ ] = remark or other dose.

SMILES	CD40 NFkB inh
CC(C)NC(=O)N1C[C@@H]2C(c3ccc(Br)cc3)[C@H](C1)N2C (some centres not stated)	-3.8
O=C(Cc1ccccn1)N1CCCCN2[C@H](CO)[C@H](c3ccc(-c4ccccc4F)cc3)[C@H]2C1	-14.8[25 µM]
O=C(C1CC1)N1C[C@@H]2N[C@H](C1)C2c1ccc(-c2cncnc2)cc1 (some centres not stated)	-0.6
O=C(O)[C@@H]1[C@@H](CO)[C@@H]2Cn3c(ccc(-c4cccnc4)c3=O)[C@H]1N2C(=O)Nc1cc(F)ccc1F	1.1[25 µM]
Oc1ccc2c3c1OC1c4[nH]c5ccccc5c4CC4(O)C(C2)N(CC2CC2)CCC314 (configuration not stated)	-17.8[25 µM]
CC1CC(C)CC(C)C(O)C(C#N)=CC=CCC(C2CCCC2C(=O)O)OC(=O)CC(O)C(C)C1 (configuration not stated)	94.1*
COc1ccc(OC(=O)N(C)C[C@@H]2OCc3ccccc3-c3c(n(C)c4ccccc34)C(=O)N([C@@H](C)CO)C[C@@H]2C)cc1	12.9
